From PubChem BioAssay (NCATS)
“And” between values parts separate entries of the source, which are not always exact repeats. Identical values can stand only once. Inconclusive results are not listed. The source made the active and inactive calls. Unless noted, calls come from the whole dose curve; as a rule, active = well fitted curve in the direction sought with a large enough effect; inconclusive = small, poorly fitted or top-dose-only effect, or another doubt; inactive = no such curve, though single readings can be large; an effect the other way counts as inactive or inconclusive.

How the values were obtained:
[1] = qHTS for Inhibitors of Plasmodium falciparum (DD2) proliferation (AID 504314);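 note: parasite DNA measured by SYBR Green fluorescence after red cell lysis; plate controls were DMSO vehicle for no effect and artemisinin wells for full effect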
Method in brief: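 Infected RBCs, 0.3% parasitemia, 2.5% Hct; compound 72 h, 37C/5% CO2; lyse + SYBR Green I, RT overnight, dark; read ex485/em535; normalize to DMSO and artemisinin 0.29 uM.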

[2] = qHTS for Inhibitors of Plasmodium falciparum (GB4) proliferation (AID 504315);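 note: 0% = DMSO vehicle and -100% = 0.29 µM artemisinin control; nearly all actives have a fitted effect of over 50% in size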
Method in brief: (§1)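 Erythrocytes infected with P. falciparum line (0.3% parasitemia, 2.5% hematocrit final) incubated with compounds 72 h at 37 °C, 5% CO2; SYBR Green lysis buffer added, fluorescence read next day. Normalized to 0.29 uM artemisinin and DMSO.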

[3] = qHTS for Inhibitors of Plasmodium falciparum (7G8) proliferation (AID 504316); note: nearly all actives have a fitted effect of over 65% in size; note: potency is the fitted concentration of half-maximal effect;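 for activity change, negative = inhibition: series mostly up to about 6.7 µM; 0% = DMSO vehicle and -100% = 0.29 µM artemisinin full kill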
Method in brief: as §1

[4] = qHTS for Inhibitors of Plasmodium falciparum (HB3) proliferation (AID 504318);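 note: 0% = DMSO vehicle and -100% = artemisinin control; nearly all actives have a fitted effect of over 60% in size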
Method in brief: as §1

[5] = qHTS for Inhibitors of Plasmodium falciparum (CP250) proliferation (AID 504320);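 note: plate controls were DMSO vehicle for no effect and 0.29 µM artemisinin control for full effect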
Method in brief: as §1

[6] = biological target: Atrial natriuretic peptide receptor 1 (Homo sapiens) (UniProt P16066); test: Natriuretic polypeptide receptor (hNpr1) antagonism - Pilot CMLD screen (AID 1347052; calls by dose curve;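 note: cGMP level read as GloSensor luciferase luminescence after agonist stimulation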; note: potency is the fitted concentration of half-maximal effect;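 for activity change, negative = inhibition: HEK293 cells with hNpr1 stimulated by hNppA peptide at 0.1 nM; series mostly up to about 9.2 µM; % is set by controls: 0 for no effect and ±100 for the full control effect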)
[7] = biological target: Cytochrome P450 2C9 (Homo sapiens) (UniProt P11712); test: qHTS Assay for Inhibitors and Substrates of Cytochrome P450 2C9 (AID 883); note: % is set by controls: 0 for no effect and ±100 for the full control effect; nearly all actives have a fitted effect of over 60% in size
Method in brief: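 CYP2C9 deoxyluciferin hydroxylation, 37C, 60 min with NADPH regeneration; 10nM enzyme, 100uM Luciferin-H (KM). Glo detection reagent stopped reaction; luminescence normalized to sulphaphenazole (57uM) full inhibition.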

[8] = biological target: Cytochrome P450 3A4 (Homo sapiens) (UniProt P08684); test: qHTS Assay for Inhibitors and Substrates of Cytochrome P450 3A4 (AID 884); note: series mostly up to about 57 µM; % is set by controls: 0 for no effect and ±100 for the full control effect; nearly all actives have a fitted effect of over 50% in size
Method in brief: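 20 nM human CYP3A4 with 25 uM Luciferin-PPXE (at KM) in 200 mM KPO4, preincubated 10 min with compound; NADPH regeneration started a 60 min RT reaction. Luciferin detected by luminescence, normalized to 57 uM ketoconazole as full inhibition.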

[9] = biological target: Cytochrome P450 2D6 (Homo sapiens) (UniProt P10635); test: qHTS Assay for Inhibitors and Substrates of Cytochrome P450 2D6 (AID 891);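 note: luciferin methyl ether substrate demethylated by CYP2D6 with NADPH regeneration; % is set by controls: 0 for no effect and ±100 for the full control effect; nearly all actives have a fitted effect of over 60% in size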
Method in brief: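 Human CYP2D6 (5 nM) with 30 uM Luciferin-ME EGE (at Km) in 100 mM KPO4, compound preincubated 10 min, then NADPH regeneration system for 60 min at room temperature. Luciferin read by luminescence; normalized to 1.43 uM quinidine.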

[10] = biological target: Cytochrome P450 2C19 (Homo sapiens) (UniProt P33261); test: qHTS Assay for Inhibitors and Substrates of Cytochrome P450 2C19 (AID 899); note: nearly all actives have a fitted effect of over 60% in size; note: potency is the fitted concentration of half-maximal effect; for activity, negative = inhibition: % is set by controls: 0 for no effect and ±100 for the full control effect
Method in brief: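 In 50mM KPO4, the reaction held 5nM enzyme and KM-level (10uM) Luciferin-H EGE; it ran 60 min at 37C after NADPH regeneration and a 10 min compound preincubation. Luminescence values were scaled to 57uM ketoconazole as complete inhibition.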

[11] = biological target: Cytochrome P450 3A4 (Homo sapiens) (UniProt P08684); test: qHTS Assay for Activators of Cytochrome P450 3A4 (AID 885); note: nearly all actives have a fitted effect of over 65% in size
Method in brief: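 Signal was normalized against complete inhibition by 57 uM ketoconazole. The reaction used 20nM CYP3A4 with 25uM Luciferin-PPXE, 10-min compound preincubation and a 60-min NADPH-supported step at RT.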

Chain of Atrial natriuretic peptide receptor 1 (Homo sapiens) (P16066 whole entry, looked up): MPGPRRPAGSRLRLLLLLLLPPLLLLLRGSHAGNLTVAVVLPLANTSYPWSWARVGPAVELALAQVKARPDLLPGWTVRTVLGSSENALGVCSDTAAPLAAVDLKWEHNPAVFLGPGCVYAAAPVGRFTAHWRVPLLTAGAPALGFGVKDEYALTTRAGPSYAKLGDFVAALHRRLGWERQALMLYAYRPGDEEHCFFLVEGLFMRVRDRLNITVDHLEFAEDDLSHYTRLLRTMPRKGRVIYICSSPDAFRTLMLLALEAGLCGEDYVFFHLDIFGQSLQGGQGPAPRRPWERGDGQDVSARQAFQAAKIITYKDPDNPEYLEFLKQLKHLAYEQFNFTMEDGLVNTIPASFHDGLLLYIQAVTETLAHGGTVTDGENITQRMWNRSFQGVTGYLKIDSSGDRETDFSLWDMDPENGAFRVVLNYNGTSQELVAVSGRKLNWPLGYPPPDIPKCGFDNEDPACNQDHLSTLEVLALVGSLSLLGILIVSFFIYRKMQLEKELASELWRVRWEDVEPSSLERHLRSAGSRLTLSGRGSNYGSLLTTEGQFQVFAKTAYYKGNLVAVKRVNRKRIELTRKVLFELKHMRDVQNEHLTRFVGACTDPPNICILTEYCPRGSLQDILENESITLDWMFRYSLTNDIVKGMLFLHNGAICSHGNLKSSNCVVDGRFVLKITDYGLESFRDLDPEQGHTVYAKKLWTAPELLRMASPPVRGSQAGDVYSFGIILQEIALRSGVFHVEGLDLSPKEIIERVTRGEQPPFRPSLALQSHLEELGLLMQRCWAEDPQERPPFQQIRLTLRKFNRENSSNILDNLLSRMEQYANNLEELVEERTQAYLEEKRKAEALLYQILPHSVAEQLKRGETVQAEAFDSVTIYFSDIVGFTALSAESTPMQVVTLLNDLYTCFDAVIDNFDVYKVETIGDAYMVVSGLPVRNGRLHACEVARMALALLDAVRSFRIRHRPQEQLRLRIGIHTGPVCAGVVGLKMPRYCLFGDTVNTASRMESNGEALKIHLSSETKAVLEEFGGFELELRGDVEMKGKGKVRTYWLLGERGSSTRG
Chain of Cytochrome P450 2C19 (Homo sapiens) (P33261 whole entry, looked up): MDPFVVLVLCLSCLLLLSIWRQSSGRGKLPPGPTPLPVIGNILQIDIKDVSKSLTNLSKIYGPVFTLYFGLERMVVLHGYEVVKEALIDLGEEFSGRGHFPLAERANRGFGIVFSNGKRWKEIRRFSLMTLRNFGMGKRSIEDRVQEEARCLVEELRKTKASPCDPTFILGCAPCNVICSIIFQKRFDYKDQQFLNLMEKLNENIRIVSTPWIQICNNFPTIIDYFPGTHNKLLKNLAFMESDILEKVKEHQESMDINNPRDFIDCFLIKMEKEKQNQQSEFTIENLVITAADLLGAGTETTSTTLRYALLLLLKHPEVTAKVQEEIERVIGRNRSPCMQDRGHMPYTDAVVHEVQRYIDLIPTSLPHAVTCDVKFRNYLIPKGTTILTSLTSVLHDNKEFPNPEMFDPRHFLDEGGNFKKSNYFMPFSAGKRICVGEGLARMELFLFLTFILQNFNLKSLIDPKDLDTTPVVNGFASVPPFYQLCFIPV
Chain of Cytochrome P450 3A4 (Homo sapiens) (P08684 whole entry, looked up): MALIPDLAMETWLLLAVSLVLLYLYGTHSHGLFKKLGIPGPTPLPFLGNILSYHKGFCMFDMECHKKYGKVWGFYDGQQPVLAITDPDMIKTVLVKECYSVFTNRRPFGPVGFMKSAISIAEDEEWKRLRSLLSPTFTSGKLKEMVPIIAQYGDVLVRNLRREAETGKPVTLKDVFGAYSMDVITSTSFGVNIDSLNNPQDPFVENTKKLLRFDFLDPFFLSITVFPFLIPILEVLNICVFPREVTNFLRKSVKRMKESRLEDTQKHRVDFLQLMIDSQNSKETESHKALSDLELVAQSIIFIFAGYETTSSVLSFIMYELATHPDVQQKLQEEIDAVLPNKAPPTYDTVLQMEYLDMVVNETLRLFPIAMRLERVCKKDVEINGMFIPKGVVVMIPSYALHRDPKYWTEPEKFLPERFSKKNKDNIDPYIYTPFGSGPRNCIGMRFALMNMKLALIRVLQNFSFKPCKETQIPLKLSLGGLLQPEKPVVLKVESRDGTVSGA
Chain of Cytochrome P450 2D6 (Homo sapiens) (P10635 whole entry, looked up): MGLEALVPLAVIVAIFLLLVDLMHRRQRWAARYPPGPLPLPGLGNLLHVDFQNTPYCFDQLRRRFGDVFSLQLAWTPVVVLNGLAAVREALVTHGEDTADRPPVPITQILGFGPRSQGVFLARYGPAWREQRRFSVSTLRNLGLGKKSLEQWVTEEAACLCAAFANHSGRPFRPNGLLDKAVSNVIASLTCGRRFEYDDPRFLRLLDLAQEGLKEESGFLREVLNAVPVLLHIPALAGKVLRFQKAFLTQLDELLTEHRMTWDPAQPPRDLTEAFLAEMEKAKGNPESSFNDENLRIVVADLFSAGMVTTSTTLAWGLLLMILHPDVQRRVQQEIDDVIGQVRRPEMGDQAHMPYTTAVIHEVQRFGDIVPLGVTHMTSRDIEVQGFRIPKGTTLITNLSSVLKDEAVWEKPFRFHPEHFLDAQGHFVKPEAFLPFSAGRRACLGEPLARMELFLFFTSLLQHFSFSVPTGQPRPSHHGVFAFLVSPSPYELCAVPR
Chain of Cytochrome P450 2C9 (Homo sapiens) (P11712 whole entry, looked up): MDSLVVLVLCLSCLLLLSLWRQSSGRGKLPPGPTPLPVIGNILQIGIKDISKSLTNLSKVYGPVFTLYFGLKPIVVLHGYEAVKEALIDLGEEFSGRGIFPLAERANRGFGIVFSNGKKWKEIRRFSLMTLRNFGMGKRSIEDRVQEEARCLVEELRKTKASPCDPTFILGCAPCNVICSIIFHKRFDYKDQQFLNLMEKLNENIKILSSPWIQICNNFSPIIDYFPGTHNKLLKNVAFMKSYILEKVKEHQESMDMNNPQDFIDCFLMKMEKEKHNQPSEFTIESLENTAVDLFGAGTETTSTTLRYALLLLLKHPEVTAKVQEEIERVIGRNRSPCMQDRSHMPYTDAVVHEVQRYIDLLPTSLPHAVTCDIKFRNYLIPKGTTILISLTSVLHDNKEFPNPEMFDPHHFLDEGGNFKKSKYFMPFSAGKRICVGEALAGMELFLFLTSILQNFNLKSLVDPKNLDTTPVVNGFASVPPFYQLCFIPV

C=CCOC(=O)C(C(C)=O)[C@@H](NC(=O)OC)c1cccc(C)c1 (some centres undefined)
inactive: Potency [1] | Potency [2] | Potency [3] | Potency [4] | Potency [5] | Potency [6]

CCN1C(=NCCc2ccc(Br)cc2)N[C@@H](c2ccccc2)[C@H](C(=O)OC)[C@H]1C
inactive: Potency [1] | Potency [2] | Potency [3] | Potency [4] | Potency [5] | Potency [6]

CCOC(=O)CN1C(=O)NC(c2ccc(Br)cc2)C(C(=O)OC)=C1C (centres undefined)
inactive: Potency [1] | Potency [2] | Potency [3] | Potency [4] | Potency [5] | Potency [6]

CCOC(=O)C1=CN(CCCc2cn(Cc3ccccc3)nn2)C(=O)NC1c1ccccc1 (centres undefined)
inactive: Potency [1] | Potency [2] | Potency [3] | Potency [4] | Potency [5] | Potency [6]

COC(=O)c1ccccc1C[C@]1(C(=O)OC)C=C[C@H](C)[C@@H](c2ccccc2)N1C(=O)C(F)(F)F
inactive: Potency [1] | Potency [2] | Potency [3] | Potency [4] | Potency [5] | Potency [6]

Cc1c(O)ccc2c1OCO2
inactive: activity change, negative = inhibition [7] -0.37% [at 11.4 µM] | activity change, negative = inhibition [8] -25.6% [at 11.4 µM] | activity change, negative = inhibition [9] -1.17% [at 11.4 µM] | activity, negative = inhibition [10] 39.4% [at 11.4 µM] | Potency [1] | Potency [2] | Potency [3] | Potency [4] | Potency [5] | Potency [6]

CC(C)OC(=O)CC(NC(=O)OC(C)(C)C)c1ccccc1 (centres undefined)
inactive: Potency [1] | Potency [2] | Potency [3] | Potency [4] | Potency [5] | Potency [6]

C[C@@H]1[C@@H](c2ccccc2)Cc2nc3ccccc3nc2C[C@H]1C(=O)N1CCCC1
inactive: Potency [1] | Potency [2] | Potency [3] | Potency [4] | Potency [5] | Potency [6]

COCCN1C(=O)NC(c2ccco2)C(C(=O)OC)=C1C (centres undefined)
inactive: Potency [1] | Potency [2] | Potency [3] | Potency [4] | Potency [5] | Potency [6]

C=C(CC(=O)OC)C[C@]1(CC(=O)OC)CC2(CC=C(C)C)C(=O)C(C(=O)c3ccccc3)=C(OC(=O)c3ccc(Br)cc3)C(CC=C(C)C)(C1)C2=O (some centres undefined)
inactive: activity change, negative = inhibition [7] 7.13% [at 11.4 µM] | activity change, positive = activation [11] -37.5% [at 11.4 µM] | activity change, negative = inhibition [9] -5% [at 11.4 µM] | activity, negative = inhibition [10] 79.8% [at 11.4 µM] | Potency [1] | Potency [2] | Potency [3] | Potency [4] | Potency [5] | Potency [6]

CCCCC1=CC2=CC(=O)C(C)(OC(=O)c3cnc4ccccc4n3)C(=O)C2=CO1 (centres undefined)
inactive: Potency [1] | Potency [2] | Potency [3] | Potency [4] | Potency [5] | Potency [6]

OC[C@H]1O[C@H](C#Cc2ccccc2)C=C[C@H]1O
inactive: Potency [1] | Potency [2] | Potency [3] | Potency [5] | Potency [6]

O=C1[C@@H]2[C@H]3[C@H](O)[C@H](O)CC(=NOC[C@@H](O)COCc4ccco4)[C@H]3CC[C@H]2C(=O)N1C[C@@H]1CCCO1
inactive: Potency [1] | Potency [2] | Potency [3] | Potency [5] | Potency [6]

CON(C)C(=O)c1nnc2c3ccccc3n(S(=O)(=O)c3ccc(C)cc3)c2n1
inactive: activity change, positive = activation [11] -39.7% [at 11.4 µM] and -50.5% [at 11.4 µM] | Potency [1] | Potency [2] | Potency [3] | Potency [4] | Potency [5] | Potency [6]

C#CCCCON=C1C[C@@H](O)[C@H](O)[C@H]2[C@@H]3C(=O)N(C4CCCCC4)C(=O)[C@@H]3CC[C@H]12
inactive: Potency [1] | Potency [2] | Potency [3] | Potency [5] | Potency [6]

COC(=O)[C@H](Cc1ccccc1)NC(=O)O[C@@H]1C(=O)c2cc(Br)ccc2O[C@H]1c1ccc2c(c1)OCO2
inactive: Potency [1] | Potency [2] | Potency [3] | Potency [5] | Potency [6]

CCOC(=O)CCN1C(=O)[C@@H]2[C@H]3[C@H](O)[C@H](O)CC(=NNC(=O)OCc4ccc(OC)cc4)[C@@H]3CC[C@H]2C1=O
inactive: Potency [1] | Potency [2] | Potency [3] | Potency [5] | Potency [6]

C#CCCCON=C1C[C@@H](O)[C@H](O)[C@H]2[C@@H]3C(=O)N(c4cccc(Oc5ccccc5)c4)C(=O)[C@@H]3CC[C@@H]12
inactive: Potency [1] | Potency [2] | Potency [3] | Potency [5] | Potency [6]

COc1cccc(CO[C@H]2C=C[C@@H](c3ccccc3)O[C@H]2COC(C)=O)c1
inactive: Potency [1] | Potency [2] | Potency [3] | Potency [5] | Potency [6]

COc1ccc(-c2nc3c(c4c2C[C@H](c2ccccc2)OC4)CN(C(=O)N[C@@H](C)c2ccccc2)CC3)c(C)c1
inactive: activity, negative = inhibition [1] 3.19% [at 1.12 µM] | Potency [2] | Potency [5] | Potency [6]
active: Potency [3] 1690 nM

CCCC[C@@H]1CN2[C@H](c3ccc(Br)cc3)[C@H](C)CC[C@H]2C(=O)O1
active: Potency [10] 3980 nM | Potency [6] 944 nM
inactive: activity change, positive = activation [11] -42.5% [at 11.4 µM] | Potency [1] | Potency [2] | Potency [3] | Potency [4] | Potency [5]

COC(=O)CC=C1c2ccc3c(c2[C@@H](OC)[C@@H]1C)OCO3
inactive: Potency [1] | Potency [2] | Potency [3] | Potency [5] | Potency [6]

C=CC[C@](C)(Nc1ccc(OC)cc1)C(=O)OCC
inactive: Potency [1] | Potency [2] | Potency [3] | Potency [5] | Potency [6]

C[C@@H]1C=CCCO[C@]12C(=O)N(Cc1ccc(Br)cc1)c1ccccc12
inactive: Potency [1] | Potency [2] | Potency [3] | Potency [5] | Potency [6]
